Screening results from PubChem.
Shown are actives, neighbours in structure and some others; about 19% of the full set was active somewhere.
HT1080 IDH1KD tx – toxicity to HT-1080 IDH1 knockdown cells (counter line); HT-1080 IDH1 knockdown viability, ATP luminescence, 48 h; Potency, µM (doses to about 46.1 µM), without a hit: at the highest dose activity, negative = toxicity, actives largely listed as cytotoxic; 360,000 compounds, 2% hits; AID 686971;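 further: 0% = DMSO wells and -100% = cell-free medium wells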
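IDH1KD HT-1080 cells, 750/well, RPMI + 5% FBS; compound pinned after 2 h settling; 48 h, 37 °C; CellTiter-Glo luminescence; % activity normalised to DMSO and no-cell wells; curves fitted, classed by r2 and efficacy.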
HT1080-NT tox – kills 2HG-producing HT-1080-NT fibrosarcoma cells; HT-1080-NT fibrosarcoma viability, CellTiter-Glo ATP luminescence, 48 h; Potency, µM (top dose mostly 46.1 µM), inactives show at the highest dose activity, negative = less viability, hits mostly cytotoxic; 360,000 compounds, 1.6% hits;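 further: NT is the 2HG producing partner of a matched IDH1 knockdown line; 0% = DMSO-treated cells and -100% = media-only wells without cells; nearly all actives have a fitted effect of over 55% in size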
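Viability of the 2HG-overproducing fibrosarcoma line after 48 hours of compound exposure at 37 degrees C was determined by luminescence with CellTiter-Glo, and concentration-effect curves were then fitted and categorized.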
KB-3-1 cytotox – KB-3-1 parental cell cytotoxicity. AID 1347075. Potency, µM (series often up to 46.1 µM), hits mostly cytotoxic. KB-3-1 viability, CellTiter-Glo ATP luminescence, 72 h. 400,000 compounds, 1.4% hits; further: nearly all actives have a fitted effect of over 60% in size
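Cytotoxicity measured as CellTiter-Glo luminescence after 72 h at 37 C. Compound titrations were pinned onto drug-naive KB-3-1 parental adenocarcinoma cells grown in DMEM with 10% FBS, and normalized data fitted to concentration-response curves.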
TDP1 cell noCPT – qHTS for Inhibitors of human tyrosyl-DNA phosphodiesterase 1 (TDP1): qHTS in cells in absence of CPT | DT40 Tdp1-/- hTDP1 cells, no CPT, ATP luminescence, 48 h | Potency, µM (highest dose often 46.2 µM), for inactives: at the top dose activity change, negative = growth inhibition, usual class: inhibitors | 420,000 compounds, 15% hits; further: nearly all actives have a fitted effect of over 55% in size
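Camptothecin absent (DMSO only). Human TDP1-complemented DT40 knockout cells, 400 cells/well, 37 °C for minimum 48 hr; ATP measured via CellTiter-Glo, 30 min dark incubation, luminescence.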
DT40 TDP1 CPT – DT40-hTDP1 cell growth loss with CPT; AID 686979; Potency, µM (series often up to 46.2 µM), inactives show top-dose activity change, negative = growth inhibition, most hits filed as inhibitors; 420,000 compounds, 12% hits; chicken DT40 Tdp1-/-;hTDP1 cells + 20 nM CPT, ATP luminescence, 48 h; further: nearly all actives have a fitted effect of over 55% in size
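Cell growth measured by CellTiter-Glo luminescence after a minimum 48 h, 37 C compound exposure with 20 nM CPT in Tdp1-knockout DT40 cells stably expressing hTDP1, seeded 400/well; qHTS titration format.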
KB-V1 cytotox – kills drug-selected multidrug resistant KB-V1 cells. KB-V1 MDR cells viability, CellTiter-Glo, 72 h. AID 1347076. 400,000 compounds, 3.4% hits. Potency, µM (series often up to 46.1 µM), usual class: cytotoxic; further: nearly all actives have a fitted effect of over 60% in size
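Cytotoxicity via CellTiter-Glo luminescence after 72 h compound exposure at 37 degrees C. Cells: drug-selected KB-V1 line, DMEM phenol-red free plus 10% FBS. Compounds tested at multiple concentrations; normalized data fitted to concentration-effect curves.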
The depositor's hits bear a star; i = inactive; u = inconclusive; x = no result given. The call rests on the fitted dose curve; in most records, active means well fitted curve in the direction sought with a large enough effect; inconclusive means small, poorly fitted or top-dose-only effect, or another doubt; inactive means no such curve, though single readings can be large; an effect the other way counts as inactive or inconclusive. Unless noted, on the % scale 0 is the no-effect control and ±100 the full control effect; potency means the concentration at half of the fitted maximal effect.

SMILES	HT1080 IDH1KD tx	HT1080-NT tox	KB-3-1 cytotox	TDP1 cell noCPT	DT40 TDP1 CPT	KB-V1 cytotox
COc1ccc(NC(=O)c2cccs2)cn1	26%	u	i	-14%	-14%	u
O=C(NCc1ccccc1)c1cccc(NC(=O)c2ccco2)c1	4.1µM*	u	10µM*	-4%	-4%	8.2µM*
Cc1ccc(N2CC(NC(=O)c3cccs3)CC2=O)cc1 (configuration not stated)	x	x	x	-16%	-3%	x
C[C@@H]1COc2cc(N(C)CCO)ccc2S(=O)(=O)N1	12%	19%	i	-4%	-21%	u
CS(=O)(=O)N1CCN(C(=O)c2cc(-c3ccccc3)nc3ccccc23)CC1	1%	-2%	i	-21%	u	i
CCCCn1cc(S(=O)(=O)c2ccc(CC)cc2)c(=O)c2cc(F)c(N3CCOCC3)cc21	x	x	i	18µM*	u	i
Cc1cc(C)c(OCCCCN(C)Cc2ccccc2)c(C)c1	-2%	-17%	i	23µM*	u	i
COc1cccc(C(C)(O)c2nc(-c3ccccc3)cs2)c1 (configuration not stated)	u	u	u	18µM*	16µM*	u
COc1ccc(C(=O)CSc2nnn(-c3cccc(NC(C)=O)c3)n2)cc1	-13%	-3%	i	23µM*	u	i
O=C(O)c1cc2ccccc2c(Cc2c(O)c(C(=O)O)cc3ccccc23)c1O	x	x	i	-15%	0%	i
Cc1cc(C)n2nc(C(=O)OCC(=O)N(Cc3ccccc3)C(C)C)nc2n1	3%	1%	i	-13%	6%	i
O=C(NCC(F)(F)F)C1C(=O)Nc2ccccc2C(=O)N1C1CCCC1 (configuration not stated)	15%	24%	i	-6%	6%	i
Cc1ccc(C(C)C)c(OCC(O)CNC2CCCC2)c1 (configuration not stated)	-11%	-12%	i	16µM*	23µM*	i
CC1CCN(CCCCOc2ccccc2[N+](=O)[O-])CC1	0%	1%	i	-13%	-37%	i
COc1ccc(C2C(C(C)=O)=C(O)C(=O)N2c2ccc(F)cc2)cc1 (configuration not stated)	-6%	-7%	i	6%	7%	i
S=C(NCc1ccncc1)Nc1cccc(Cl)c1	-2%	1%	i	-15%	-8%	u
Nc1c(-c2nc(-c3cccs3)no2)nnn1-c1cccc(Cl)c1	x	x	i	1%	12%	u
Nc1c(-c2nc(-c3ccccc3)cs2)c2ccccn2c1C(=O)c1ccc2c(c1)OCO2	x	x	u	6.5µM*	18µM*	u
CCc1ccc(C(=O)N2CCC(c3nc4ccccc4s3)CC2)cc1	-17%	-3%	i	u	u	i
O=C(Nc1ccc(Cl)cc1)c1ccc2c(=O)n3c(nc2c1)CCCCC3	-6%	-14%	i	u	u	i
O=C(Nc1ccccc1)NC1CCCCCCC1	6%	14%	i	29µM*	u	i
Cc1ccc(C(=O)Nc2ccc3c(c2)OCO3)cc1S(=O)(=O)N1CCCC1	-16%	-3%	i	7.3µM*	u	u
CCc1nn2c(=O)cc(COC(=O)c3ccc(NC(=O)COc4ccc(C)cc4)cc3)nc2s1	x	x	x	16µM*	u	x
CCN(CC(=O)Nc1ccccc1C(F)(F)F)C(=O)CSCC(=O)Nc1cc(C)on1	-3%	-4%	i	-3%	14%	i
COc1ccc(C(C)(C)C)cc1NC(=O)c1ccc2ncsc2c1	-14%	-18%	i	u	u	i
